Screening data (PubChem)
The list is not random: actives were taken first. Their share in the collection is about 11%.
Tau fluor counter – counter-screen for tau fibril formation inhibitors; tau K18 P301L Alexa594 fluorescence, heparin fibrillization; Potency, µM (titrated, usually from 57.7 µM); actives 0.93% (n = 280,000); further: nearly all actives have a fitted effect of over 55% in size
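Human tau K18 P301L (15 uM unlabeled, 0.24 uM Alexa 594-labeled) in 100 mM sodium acetate pH 7 with 20 uM heparin, 6 hr at 37 C. ThT 30 uM added, 1 hr ambient; Alexa 594 FP and total fluorescence read at 555/632 nm.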
FBPA coupling cs – counter-screen for Giardia aldolase inhibitors: coupling enzyme system; coupling enzyme system counterscreen, AmpLite Red fluorescence; actives 0.67% (n = 290,000); activity change, negative = inhibition, % at 58.2 µM, hits read low; in the data active means activity change below about -30%
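Counterscreen lacking aldolase: glyceraldehyde-3-phosphate coupling-enzyme reagent preincubated 10 min at RT with compound (at 57.5 uM final), then substrate/coupling system with AmpLite Red added; fluorescence read at 525/598 nm after 20 min RT.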
Tau FP inhib – blocks human tau fibril formation measured by polarization | P10636 | K18 P301L tau heparin fibrillization, Alexa594 FP, 6 h | Potency, µM (doses to about 57.7 µM), most hits filed as inhibitors | actives 0.39% (n = 280,000) | AID 1468; further: nearly all actives have a fitted effect of over 55% in size
Target sequence (P10636 561-689 P618L limits assumed): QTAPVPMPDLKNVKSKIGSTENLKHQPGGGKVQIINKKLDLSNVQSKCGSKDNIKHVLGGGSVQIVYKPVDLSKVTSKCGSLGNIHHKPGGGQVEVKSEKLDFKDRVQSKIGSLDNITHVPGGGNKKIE
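Human tau K18 […] P301L fragment, 15 uM unlabeled plus 0.24 uM Alexa 594-labeled tau (final), with compound and 20 uM heparin in 100 mM sodium acetate pH 7; 6 hr at 37 C, then Alexa 594 FP read.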
Sfp inh – Sfp phosphopantetheinyl transferase inhibition | Q9F4F7 | Potency, µM, most hits filed as inhibitors | Biochemical Sfp PPTase activity, qHTS | actives 3.5% (n = 310,000);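 further: the enzyme is Sfp with the accession as filed and its product quenches rhodamine fluorescence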
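Reaction rates are the 30-min fluorescence difference (ex 525, em 598 nm) in wells containing 15 nM Sfp, 5 uM rhodamine-CoA and 12.5 uM BHQ-2-YbbR at pH 7.6 with 10 mM MgCl2.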
G9a inh – inhibitors of human histone lysine methyltransferase G9a; Potency, µM (top dose mostly 102 µM), most hits filed as inhibitors; Q96KQ7; G9a H3K9 monomethylation, AlphaScreen, 2 h; AID 504332; actives 8.8% (n = 350,000); further: nearly all actives have a fitted effect of over 75% in size
Target sequence (Q96KQ7 913-1193 limits assumed): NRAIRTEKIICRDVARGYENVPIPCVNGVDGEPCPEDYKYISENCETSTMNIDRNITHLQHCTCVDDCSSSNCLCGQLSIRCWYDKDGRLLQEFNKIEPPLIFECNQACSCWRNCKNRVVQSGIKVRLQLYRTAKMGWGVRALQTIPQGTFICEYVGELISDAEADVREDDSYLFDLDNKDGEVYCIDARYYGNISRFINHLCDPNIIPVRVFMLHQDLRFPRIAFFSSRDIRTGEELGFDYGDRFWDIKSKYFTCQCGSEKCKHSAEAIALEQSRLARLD
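Chemiluminescent proximity detection of H3K9 monomethylation, read after 10 min bead incubation in the dark. Reaction: 20 nM G9a, 500 nM biotin-H3K9 peptide, 20 uM SAM cofactor, 2 h, room temperature, following 15 min enzyme-compound preincubation.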
Tau ThT inhib – blocks human tau fibril formation measured by thioflavin T; P10636; recombinant tau K18 P301L (four-repeat tau fragment), heparin-induced fibrillization, ThT fluorescence; Potency, µM (highest dose often 57.4 µM), usual class: inhibitors; actives 2.1% (n = 270,000); AID 1460; further: nearly all actives have a fitted effect of over 55% in size
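Heparin-induced fibrillization of the P301L-mutant K18 repeat-domain fragment of human tau was followed by ThT binding in quantitative high-throughput format.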
A number is an active result; 0 = inactive; ? = inconclusive; - = no result shown; [ ] = dose if it differs, or a comment. Unless noted, the call rests on the fitted dose curve; in most records, active means well fitted curve in the direction sought with a large enough effect; inconclusive means small, poorly fitted or top-dose-only effect, or another doubt; inactive means no such curve, though single readings can be large; an effect the other way counts as inactive or inconclusive.

SMILES | Tau fluor counter | FBPA coupling cs | Tau FP inhib | Sfp inh | G9a inh | Tau ThT inhib
O=C(O)c1cc2ccc3cccc4ccc(c1)c2c34 | - | 0 | - | 0 | 0 | -
C#CC[N+](C)(C)CCCCCCCCCC | 0 | 0 | 0 | 0 | 0 | 0
Oc1[nH]c2ccccc2c1N=NC(=S)NCCc1ccccc1 | 13µM[quencher] | 0 | ? | 0 | ? | 14µM
Oc1ccc(Br)cc1/C=N/n1c(C2CCCCC2)n[nH]c1=S | - | 0 | - | 0 | 50µM | -
O=S(=O)(c1cccnc1)N1CCn2cccc2C1c1ccccc1F (centres undefined) | - | - | - | - | 45µM | -
COc1ccc2c(c1)CCc1sc(NC(=O)c3ccc(C)cc3)nc1-2 | ? | - | 0 | 0 | 0 | ?
CCc1cccc(NC(=O)C2CCCN2S(=O)(=O)c2ccc3c(c2)n(C)c(=O)c(=O)n3C)c1 (centres undefined) | 0 | 0 | 0 | 0 | 0 | ?
Cc1ccc(C)c(-n2c(Cc3cccs3)n[nH]c2=S)c1 | 0 | 0 | 0 | 0 | 1.6µM | 0
Cc1[nH]nc(SCC(=O)Nc2ccc(C#N)cc2)c1[N+](=O)[O-] | 0 | 0 | 0 | 0 | 35µM | ?
CSc1cccc(N2CC(C(=O)Nc3cccc(S(=O)(=O)N4CCCC4)c3)CC2=O)c1 (centres undefined) | - | - | - | - | 11.2µM | -
CCCCCC#CCC#CCC#CCC#CCCCC(=O)O | 0 | 0 | 0 | 0 | 10µM | ?
CC(C)(C)c1ccc(-c2n[nH]c(=S)n2-c2ccccc2)cc1 | - | 0 | - | 0 | 2.8µM | -
COc1ccccc1C(=O)C1CCCN(Cc2cccc(OCCO)c2)C1 (centres undefined) | - | 0 | - | 0 | 0 | -
O=C(NC(=S)Nc1ccccc1Cl)c1ccco1 | - | 0 | - | 0 | 0 | -
COC(=O)c1cc(=O)n(Cc2ccc(OC)c(OC)c2)c(=Nc2ccc(F)cc2)s1 | 0 | 0 | 0 | ? | ? | ?
Cc1ccc(/C=C2\SC(=S)N(CC3CCCO3)C2=O)o1 (centres undefined) | 0 | 0 | ? | 10µM | 5.62µM | 15.8µM
Cc1cccc(C(=O)NC2CCN(C(=O)Nc3ccccc3C)CC2)c1 | 0 | 0 | 0 | 0 | 0 | 0
COc1ccc(NC(=O)CSc2nnc(C)s2)cc1S(=O)(=O)N1CCOCC1 | - | - | - | - | 0 | -
CCOC(=O)C1=NNC(C(=O)c2ccccc2)C1c1ccc(Cl)cc1 (centres undefined) | 0 | 0 | 0 | 0 | - | -
CCOC(=O)C1CCN(C(=O)CS(=O)Cc2nc(-c3ccc(C)cc3)oc2C)CC1 (centres undefined) | 0 | 0 | 0 | ? | 28.2µM | ?
Cc1ccc(C(CC(=O)Nc2ccc(F)c(Cl)c2)N2Cc3ccccc3C2=O)cc1 (centres undefined) | 0 | - | ? | - | 0 | 0
COC(=O)N[C@@H](/C=C/c1ccccc1)/C(C(=O)OC)=C(\C)NCc1ccccc1 | 0 | 0 | 0 | 0 | - | 0
CCN(C(=O)CSc1nnc(-c2cc(OC)c(OC)c(OC)c2)o1)c1ccccc1 | 0 | - | 0 | - | 0 | ?
O=C(CNC(=O)c1ccco1)OCC(=O)c1ccc([N+](=O)[O-])cc1 | - | 0 | - | ? | 25µM | -
Oc1[nH]c2ccccc2c1N=NC(=S)N1CCOCC1 | 0 | 0 | 0 | 0 | 32µM | 8.9µM
SMILES | Tau fluor counter | FBPA coupling cs | Tau FP inhib | Sfp inh | G9a inh | Tau ThT inhib
Nc1nnc(SCCCC(=O)c2ccccc2)s1 | 0 | 0 | 0 | 0 | 0 | 0
COc1ccccc1N1CCN(/N=C/C=C\c2ccco2)CC1 | 0 | 0 | 0 | 79µM | 35µM | ?
NC(=O)Cn1cc(/C=N\NS(=O)(=O)c2ccc(Cl)cc2)c2ccccc21 | - | 0 | - | 0 | 0 | -
CC(=O)N(C)c1ccc(N=Cc2c(O)ccc3ccccc23)cc1 | - | 0 | - | 0 | 3.98µM | -
COc1ccc(-n2nc3c(c2NC(=O)C2CC2)CS(=O)C3)cc1 (centres undefined) | 0 | 0 | 0 | 0 | 0 | 0
CCNc1ccc(C(=O)OCC)cc1NC(=O)c1cccc(S(=O)(=O)N(C)c2ccccc2)c1 | ? | 0 | 0 | 0 | 0 | 0
CCOc1ccc(N2CC(C(=O)Nc3ccc(S(=O)(=O)N4CCCCC4)cc3)CC2=O)cc1 (centres undefined) | - | - | - | - | 39.8µM | -
CN(CC(=O)Nc1ccc(N2CCOCC2)cc1)C(=O)CSc1ccc(Br)cc1 | - | - | - | 0 | - | -
O=C(/C=C/c1ccco1)NCCc1ccccc1 | 0 | 0 | 0 | 0 | 44.7µM | 0
Cc1ccc(C)c(NCCC#N)c1 | 0 | 0 | 0 | 0 | 0 | 0
Cc1ccc(-c2nn(-c3ccccc3)cc2CO)cc1 | - | 0 | - | 0 | 0 | -
COc1ccc(N2CCN(c3oc(COc4ccccc4)nc3C#N)CC2)cc1 | ? | 0 | ? | 0 | 10µM | ?
Cc1ccc(C(=O)N(C)CCOc2ccccc2)cc1S(=O)(=O)N1CCOCC1 | - | - | - | - | 0 | -
Cc1ccc(CCNS(=O)(=O)c2c(C)nc3sc(C)c(C)n3c2=O)cc1 | 0 | - | 0 | - | 0 | 0
CCc1cc(-c2n[nH]c(C)c2-c2ccccc2Cl)c(O)cc1OC | - | -34.9 | - | 0 | 39.8µM | -
O=C(Nc1ccccc1)c1ccc(S(=O)(=O)N2CCCCC2)cc1 | 0 | 0 | 0 | 0 | 0 | 0
CCCCN1Cc2c(nc3cc(-c4ccco4)[nH]n3c2=O)C1=O | 0 | 0 | 0 | 10µM | ? | ?
CCN(CC)CCN(C(=O)C1CCCCC1)c1nc2cc3c(cc2s1)OCO3 | - | 0 | - | 0 | ? | -
CCc1ccc(-n2c(=O)c3c4c(sc3n(CC(=O)c3ccc(Cl)cc3)c2=O)CCC4)cc1 | 0 | - | 0 | - | 0 | 0
CCCc1cc(=O)[nH]c(SCC(=O)Nc2sc(C(N)=O)c(C)c2C(=O)OCCOC)n1 | - | - | - | - | 0[12.7 µM] | -
Cc1c(C)n(CC(O)CN2CCCCCC2)c2ccccc12 (centres undefined) | 0 | 0 | 0 | 0 | 35.5µM | 0
O=C(NC1CCCC1)c1ccc2c(=O)n(Cc3ccccc3)c(SCc3cccc([N+](=O)[O-])c3)nc2c1 | 0 | - | 0 | - | 0 | 0
Cc1ccccc1NC(=S)NNC(=O)c1cccnc1 | 0 | 0 | 0 | 0 | 1.78µM | 0
Cc1cc2nnc(SC3CCOC3=O)n2c2ccccc12 (centres undefined) | 0 | 0 | 0 | 0 | 10µM | 0
OCC1O[C@H]([S-])[C@H](O)[C@@H](O)[C@@H]1O.[Au+] (some centres undefined) | - | - | - | - | 0.21µM | -
COc1ccc(OC)c(-c2noc(CSc3nnc(-c4ccccc4)n3-c3ccccc3)n2)c1 | 0 | - | 0 | - | 0 | 0
